For orientation: inhibition means the relative decrease from the control value, in per cent.

The values below come from PubChem BioAssay AID1445 (SRMLSC, 2008).

Out of some 220,000 compounds screened, about 910 (0.41%) were called active.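 Rule for the calls: active = primary inhibition above the hit cutoff, then over 50% inhibition at one or more dose response concentrations (cut at about 23% in these data, passing the limit was not always enough); inconclusive = conflicting primary data, or primary hits not chosen for dose response; inactive = low primary inhibition, or under 50% at every dose.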 The entries come from a sample that favours actives as a whole. Measured potencies and affinities stand elsewhere.

In this assay the target is Aminopeptidase N (Plasmodium falciparum (isolate 3D7)) (UniProt O96935). The assay can be described thus: P. falciparum M1AAP inhibitors, biochemical, fluorogenic H-Leu-NHMec substrate, 1536-well (AID 1445).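 Note: plate controls were DMSO full reaction for no effect and no enzyme background for full effect.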 The conditions noted are these: recombinant M1AAP, H-Leu-NHMec fluorogenic kinetic assay; at 30 µM, active compounds read high unless noted.
Chain of Aminopeptidase N (Plasmodium falciparum (isolate 3D7)) (O96935 whole entry, looked up): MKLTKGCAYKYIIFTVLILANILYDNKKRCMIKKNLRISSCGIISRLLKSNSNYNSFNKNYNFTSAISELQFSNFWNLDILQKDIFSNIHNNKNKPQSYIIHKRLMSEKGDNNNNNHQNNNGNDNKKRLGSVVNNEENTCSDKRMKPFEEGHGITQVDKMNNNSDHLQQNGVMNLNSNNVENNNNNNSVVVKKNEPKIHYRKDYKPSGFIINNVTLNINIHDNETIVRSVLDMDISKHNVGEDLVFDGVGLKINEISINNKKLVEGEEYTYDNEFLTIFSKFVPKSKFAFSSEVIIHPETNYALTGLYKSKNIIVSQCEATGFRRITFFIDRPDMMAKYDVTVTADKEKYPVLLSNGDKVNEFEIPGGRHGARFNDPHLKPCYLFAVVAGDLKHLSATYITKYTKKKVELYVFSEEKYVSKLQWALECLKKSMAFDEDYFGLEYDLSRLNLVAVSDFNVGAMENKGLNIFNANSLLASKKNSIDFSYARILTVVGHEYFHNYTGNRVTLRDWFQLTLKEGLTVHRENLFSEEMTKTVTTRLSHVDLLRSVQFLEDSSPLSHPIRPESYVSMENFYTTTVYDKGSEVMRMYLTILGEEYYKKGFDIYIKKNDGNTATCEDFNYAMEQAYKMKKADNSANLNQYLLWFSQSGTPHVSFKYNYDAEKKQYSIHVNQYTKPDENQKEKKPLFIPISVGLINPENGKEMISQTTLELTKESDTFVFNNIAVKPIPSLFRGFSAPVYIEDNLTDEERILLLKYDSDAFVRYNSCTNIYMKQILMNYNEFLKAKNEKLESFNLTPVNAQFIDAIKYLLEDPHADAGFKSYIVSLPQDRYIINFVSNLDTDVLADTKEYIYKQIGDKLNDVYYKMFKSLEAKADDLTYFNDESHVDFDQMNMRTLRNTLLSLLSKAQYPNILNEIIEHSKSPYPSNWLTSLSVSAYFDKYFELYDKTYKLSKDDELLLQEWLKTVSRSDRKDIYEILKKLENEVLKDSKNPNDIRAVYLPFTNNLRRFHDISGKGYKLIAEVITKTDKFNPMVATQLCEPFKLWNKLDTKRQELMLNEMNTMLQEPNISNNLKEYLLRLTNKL
Consider `COc1cc(/C=C/C(=O)NCCn2c(C)cc3ccccc32)cc(OC)c1OC`, for which the inhibition is 8.36% (inactive).

Consider `O=[N+]([O-])c1ccccc1/C=N/N1CCN(c2ccc(Cl)cc2)CC1`, for which the inhibition was 1.05% (inactive).

On to `Cc1cc(C)n(-c2nc3ccccc3nc2N2CCCC2)n1`, for which the inhibition is 7.98% (inactive). As for `CCOc1cccc(OCCOCCn2cnc3ccccc3c2=O)c1`, the figure is 0.65% (inactive); as for `O=C(Nc1ccccc1)Oc1ccccc1N1CCOCC1`, 2.65% (inactive); as for `CCCN1C(=O)/C(=C/c2c(NCCCOCC)nc3c(C)cccn3c2=O)SC1=S`, -3.51% (inactive). For `Cc1cc(C)c2c(-n3cccc3)c(C(=O)NNS(=O)(=O)c3ccc(F)cc3)sc2n1`, the inhibition is -2.28% (inactive). `O=C(NNC(=S)Nc1ccc(F)cc1)C1[C@H]2CCCC[C@@H]12` (some centres undefined): the inhibition was -16.1% (inactive). As for `CCCOc1ccc(Cc2nc(N)nc(N)n2)cc1`, the figure is -6.23% (inactive); as for `COc1ccc(-n2c(COc3cccc4cccnc34)nnc2SCC(=O)O)cc1`, -1.59% (inactive); as for `O=c1cc(-c2ccccc2)c2ccc(O)c(CN3CCCCC3)c2o1`, 11.4% (inactive). As for `CCOC(=O)c1ccc(N=c2sc(C(=O)OC)cc(=O)n2Cc2ccc3c(c2)OCO3)cc1`, the figure is 4.78% (inactive); as for `COc1ccc(OC)c(CN2CCC(C(=O)N(C)CCc3ccc(OC)c(OC)c3)CC2)c1`, 6.02% (inactive). With `Cc1cc(C)n(-c2nc3c(c(=O)[nH]c(=O)n3C)n2Cc2cccc(Br)c2)n1` the figure was 6.71% (inactive); with `FC(F)(F)c1nc2ccccc2[nH]1`, -1.24% (inactive); with `Cc1cc(C)cc(NC(=O)CCN2CC(C)OC(C)C2)c1` (centres undefined), 0.2% (inactive). As to `Cc1ccc(C(=O)Nc2nc3nc(-c4ccccc4)cc(=O)n3[nH]2)cc1`, the inhibition is 25.9% (active).

In the case of `O=C(Nc1cccc2cccnc12)c1ccc2c(c1)OCCO2`, the inhibition was 3.45% (inactive). For `O=C(Nn1c(C2CCCCC2)nc2ccccc2c1=O)c1ccc([N+](=O)[O-])cc1`, the inhibition is 2.98% (inactive). As for `O=C(Cn1cnc([N+](=O)[O-])n1)N/N=C/c1ccccc1O`, the inhibition was 0.91% (inactive). As for `Oc1c(C(c2cccc(F)c2)N2CCN(Cc3ccccc3)CC2)sc2ncnn12` (centres undefined), the figure is 9.71% (inactive).

On to `CC(=O)Nc1ccccc1-c1nc2ccc(C(=O)N3CCN(c4ccccc4)CC3)cc2[nH]c1=O`, for which the inhibition was 28% (active). As for `Cc1ccc(N2C(=O)CCC2(C(N)=O)c2ccccc2)cc1` (centres undefined), the figure is -0.36% (inactive). As for `COCCN(C(=O)c1csnn1)C(C(=O)NC1CCCCC1)c1sccc1C` (centres undefined), the figure is 21.1% (inactive); as for `CSc1cc(-c2ccccc2)n(C)c(=O)c1C#N`, 3.47% (inactive).

Turning to `Cc1cccc(/C=N/NC(=O)c2cc(-c3cccnc3)nc3ccccc23)c1`, the inhibition is 5.37% (inactive). As for `COCCCNC(=O)c1cc2c(=O)n3cccc(C)c3nc2n(C(C)C)c1=N`, the inhibition was 21.8% (inactive). As for `COc1ccc(N2CCN(Cc3nc4ccsc4c(=O)[nH]3)CC2)cc1`, the figure is 13.2% (inactive); as for `C=C1C(C(=O)Nc2cccc(OC)c2)C1C(=O)Nc1cccc(OC)c1` (centres undefined), 4.96% (inactive). As to `COc1cc(/C=C2\SC(N)=NC2=O)ccc1OCC(=O)Nc1ccc(C)cc1`, the inhibition was 10% (inactive). With `Cc1ccc(C(=O)N2CCN(S(=O)(=O)c3ccccc3)CC2)cc1` the figure was 1.63% (inactive). With `Cc1nc2ccccc2c2oc(C(=O)N3CCN(C(=O)c4ccco4)CC3)cc12` the figure was 25.5% (active); with `Nc1nnc(CSc2ccc(Cl)cc2)s1`, -0.69% (inactive); with `COC(=O)N/N=C/c1cc(Br)ccc1O`, 17.8% (inactive). As to `COc1cc(/C=C2/SC(=S)N(c3c(C)n(C)n(-c4ccccc4)c3=O)C2=O)ccc1O`, the inhibition was 11.3% (inactive). With `CC(=O)Nc1ccc2nc(NC(=O)c3cccs3)sc2c1` the figure was 4.98% (inactive); with `Cc1cc2c(cc1C)NC(c1ccccn1)C1=C(CC(C)(C)CC1=O)N2` (centres undefined), 23.3% (active); with `O=C(NCCc1nc2ccccc2[nH]1)/C(=C/c1ccc2c(c1)OCO2)NC(=O)c1ccccc1Cl`, 4.92% (inactive). With `Cc1ccc(C)c(CN2CCCN(C(=O)Cn3ncc4c3-c3ccccc3OC4)C2)c1` the figure was 3.24% (inactive); with `Cc1onc(-c2ccncc2)c1C(=O)O`, 0.4% (inactive); with `O=S(=O)(c1ccccc1)N1CCCC1c1cccs1` (centres undefined), 0.58% (inactive). As for `CCN(CCO)c1nc(SC)nc2c1sc1nc(-c3ccco3)c3c(c12)CCC3`, the figure is 20% (inactive); as for `O=C(Nc1cccc(O)c1)c1cnn2cccnc12`, 13.6% (inactive); as for `CCOc1nonc1C(=N)/C(C(C)=O)=C(\C)O`, -1.51% (inactive).

With `O=C(Nc1ccccc1N1CCCC1)c1cccc(Cl)c1Cl`, the inhibition is 5.02% (inactive). As for `COc1ccc(C2/C(=C(/O)c3ccccc3)C(=O)C(=O)N2CCO)cc1` (centres undefined), the figure is 2.56% (inactive); as for `Cc1cccc(C)c1NC(=O)CSc1nnc(-c2ccco2)c(-c2ccco2)n1`, 17.6% (inactive); as for `Cc1cc2nc(N=C(N)N)nc(C)c2cc1C`, 9.31% (inactive). With `Cc1ccc(N2C(=O)/C(=C\c3ccco3)SC2=S)cc1`, the inhibition is 2.77% (inactive).

For the compound `CC12CCC(C/C1=N\N=C1\NC(=O)/C(=C\c3cccc(Br)c3)S1)C2(C)C` (centres undefined), the inhibition is 6.04% (inactive). `COC(=O)CN1C(=O)C2(C(C#N)=C(N)Oc3cc(C)oc(=O)c32)c2ccccc21` (centres undefined): the inhibition is 1.21% (inactive).

For `CC(=O)c1ccc(N2CCN(C(=S)NCCCN(C)C)CC2)cc1`, the inhibition was 6.58% (inactive). As for `COc1c(O)cc2oc(-c3ccc(O)cc3)cc(=O)c2c1O`, the inhibition is 17.2% (inactive).

On to `CC(C)C1NC2(C(=O)c3ccccc3C2=O)C2C(=O)N(c3ccc(F)cc3)C(=O)C12` (centres undefined), for which the inhibition is 0.46% (inactive).

Turning to `O=C(NCc1ccccn1)C1CCN(S(=O)(=O)c2cc(Cl)ccc2Cl)CC1`, the inhibition was 3.1% (inactive).

Regarding `Cc1cc2oc(=O)cc(CN3CCC(C)CC3)c2c(C)c1Cl`, the inhibition is 8.55% (inactive). As for `CCOC(=O)NCc1cc(-c2nn(C)c(=O)c3ccccc23)ccc1C`, the figure is -0.16% (inactive). As for `Nc1ccc2nc(-c3ccccc3)[nH]c2c1`, the inhibition was 1.94% (inactive). With `CCC(C(=O)Nc1ccncc1)c1ccccc1` (centres undefined) the figure was 2.45% (inactive).

Turning to `Cc1nc2c(c3c1[nH]c1ccccc13)C(O)CC(C)(C)C2` (centres undefined), the inhibition is 22.4% (inactive). As for `COC(=O)c1ccc(COc2ncnc3c(Cl)cc(Cl)cc23)o1`, the figure is 1.47% (inactive); as for `COc1ccccc1NC(=S)N1CCCC1`, 8.78% (inactive); as for `O=S(=O)(Nc1ccc(O)c(Sc2nc3ccccc3s2)c1)c1ccc(F)cc1`, 7.05% (inactive).

Regarding `COc1ccc2cc3cc(C(=O)NC(C)C)oc3nc2c1`, the inhibition was 13.4% (inactive). As to `COc1ccc(C2CC(c3ccccc3)=NN2c2ccc(S(N)(=O)=O)cc2)cc1OC` (centres undefined), the inhibition is 19.9% (inactive). As for `CC1(C)Oc2ccc3ccc(=O)oc3c2-c2cn[nH]c21`, the figure is 26.5% (active); as for `Cc1ccc(NC(=O)Cn2c(/C=C/c3ccccc3)nc3ccccc32)cc1C`, 7.46% (inactive); as for `Cc1ccc(CN2CCN(C(=O)C3CCCO3)CC2)cc1` (centres undefined), -1.62% (inactive). With `O=C(Cn1nnc2ccccc21)Nc1ccccc1[N+](=O)[O-]` the figure was -1.91% (inactive); with `Cc1cc(C(=O)N/N=C/c2cc(Cl)cc([N+](=O)[O-])c2O)c2ccccc2n1`, 30.4% (inactive). With `CCOc1ccc(C2CC(=O)NC3=C2C(=O)CCC3)cc1Cl` (centres undefined) the figure was 1.99% (inactive); with `COc1ccc(C2=NN(C(=O)CCC(=O)O)C(c3cccs3)C2)cc1` (centres undefined), 6.04% (inactive); with `O=c1[nH]c(CN2CCN(c3ccccc3Cl)CC2)nc2ccsc12`, 6.37% (inactive).

Regarding `Cn1nc(C(=O)Nc2sc3c(c2C#N)CCCC3)ccc1=O`, the inhibition was 4.41% (inactive). With `CC(C)c1cc(C(=O)Nc2sc3c(c2C#N)CCC3)no1` the figure was 20.6% (inactive). As for `COc1ccc(OC)c(/C=C2\SC(=S)N(N3CCOCC3)C2=O)c1`, the figure is 6.71% (inactive). Turning to `Cc1ccc(-c2cc(N)n(Cc3ccc(Cl)cc3)n2)cc1`, the inhibition is 12.9% (inactive). Regarding `CC1=CCC2C(=O)N(c3ccc(S(N)(=O)=O)cc3)C(=O)C2C1` (centres undefined), the inhibition was 2.35% (inactive). With `C=C(C)c1cccc(C(C)(C)NC(=O)Nc2ccc(Cl)cn2)c1` the figure was 6.48% (inactive); with `O=C(CCCn1cnc([N+](=O)[O-])n1)Nc1cccc(O)c1`, 4.83% (inactive); with `CC(=O)Nc1ccc(-c2ccccc2)s1`, 25.4% (active). In the case of `COc1ccc(C2c3c(noc3C)CC(C)(O)C2C(C)=O)cc1` (centres undefined), the inhibition is 0.23% (inactive). Consider `C=CCn1c(O)c(N=NC(=O)OCC)c2ccccc21`, for which the inhibition was 12.7% (inactive). As for `Cc1ccc(Oc2cc(NC(=O)CCCn3nc([N+](=O)[O-])c(Cl)c3C)cc([N+](=O)[O-])c2)cc1`, the figure is 2.94% (inactive); as for `Cc1ncc(CO)c(/C=N/NC(=S)Nc2ccc(C(C)C)cc2)c1O`, 9.46% (inactive); as for `O=C(CCCN1C(=O)/C(=C\c2ccco2)SC1=S)Nc1ccc2ccccc2c1`, 11.9% (inactive). As for `CC(C)C(=O)Nc1cccc(-c2nc3ccccc3o2)c1`, the figure is 1.29% (inactive); as for `CCc1cccc(CC)c1NC(=O)COn1nnc2ccc(C(F)(F)F)cc21`, -1.32% (inactive); as for `CCC(=O)Oc1oc(-c2ccccc2)nc1C=Nc1ccccc1OC`, 24.3% (active). Regarding `O=C(O)CC/C(=C\c1ccc(Cl)c([N+](=O)[O-])c1)c1nc2ccccc2s1`, the inhibition is 15.7% (inactive). As for `CCO/C=C1\C(=O)N(c2ccccc2)C(=O)c2ccccc21`, the inhibition is -1.51% (inactive).

In the case of `CCOC(=O)c1ccc(NC(=S)NCCCN2CCOCC2)cc1`, the inhibition was -1.32% (inactive).

For the compound `CCC(=O)N1CCCn2c1nc1ccccc12`, the inhibition was 0.87% (inactive).

As for `O=C(NCc1ccco1)c1nn2c(C(F)(F)F)cc(-c3cccs3)nc2c1Br`, the inhibition is 15.8% (inactive).
